# Screening results: PubChem BioAssay, The Scripps Research Institute Molecular Screening Center
# rCAG binder: binders of r(CAG) RNA repeats, primary screen, biochemical, fluorescence; hit rate 1.3% among 370,000; AID 651821, 2012; inhibition, % at 3 µM; r(CAG) RNA repeat, TO-PRO-1 dye displacement fluorescence;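 active = inhibition above the plate cutoff, the mean of all test compounds on that plate plus 3 SD, cut at about 35% in these data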;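 note: higher means more dye released from RNA so lower well fluorescence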
# TLR9-MyD88 block: inhibitors of TLR9-MyD88 association in cells, primary screen, cell-based, CHO, BLA complementation, fluorescence | CCF4 FRET ratio | hit rate 0.21% among 340,000 | Toll-like receptor 9 (Homo sapiens) + Myeloid differentiation primary response protein … | inhibition, % at 4.98 µM;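 active = inhibition above the mean over all tested compounds plus 3 SD, cut at about 21% in these data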
# ABHD5 PLIN5 PPI: ABHD5-PLIN5 interaction inhibitors, primary screen, cell lysate, split luciferase complementation, luminescence; Perilipin-5 (Homo sapiens) + 1-acylglycerol-3-phosphate O-acyltransferase ABHD5 (Homo …; Split G. princeps luciferase complementation, 4 h; inhibition, % at 4 µM; hit rate 0.78% among 360,000; AID 602281, 2012;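 active = inhibition above the mean inhibition across every tested compound plus 3 SD, cut at about 22% in these data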
# PRMT1 inh: PRMT1 methyltransferase inhibitors, primary screen, biochemical, fluorescence polarization | Protein arginine N-methyltransferase 1 (Homo sapiens), Q99873 | inhibition, % at 2.79 µM | recombinant PRMT1, activity-based probe fluorescence polarization | hit rate 1.3% among 370,000;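 active = inhibition above about 21% made by adding two undisclosed values, limit read from the data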
# TLR4-MyD88 BLA: inhibitors of TLR4-MyD88 association in cells, primary screen, cell-based, HeLa CL3-4, BLA complementation, FRET ratio; Toll-like receptor 4 (Homo sapiens) + Myeloid differentiation primary response protein …; HeLa CL3-4 TLR4/MyD88 BLA complementation; hit rate 0.18% among 200,000; AID 861, 2007; inhibition, % at 8.4 µM; in the data active = inhibition above about 25%
# NOD2-RIPK2 inh: NOD2-RIPK2 binding disruptors in cells, primary screen, fluorescence, CHO cells, BLA complementation; hit rate 0.38% among 360,000; Receptor-interacting serine/threonine-protein kinase 2 (Homo sapiens), O43353; CCF4 ratio; inhibition, % at 4.98 µM; in the data active = inhibition above about 21%
# Target sequence (O43353 whole entry, looked up): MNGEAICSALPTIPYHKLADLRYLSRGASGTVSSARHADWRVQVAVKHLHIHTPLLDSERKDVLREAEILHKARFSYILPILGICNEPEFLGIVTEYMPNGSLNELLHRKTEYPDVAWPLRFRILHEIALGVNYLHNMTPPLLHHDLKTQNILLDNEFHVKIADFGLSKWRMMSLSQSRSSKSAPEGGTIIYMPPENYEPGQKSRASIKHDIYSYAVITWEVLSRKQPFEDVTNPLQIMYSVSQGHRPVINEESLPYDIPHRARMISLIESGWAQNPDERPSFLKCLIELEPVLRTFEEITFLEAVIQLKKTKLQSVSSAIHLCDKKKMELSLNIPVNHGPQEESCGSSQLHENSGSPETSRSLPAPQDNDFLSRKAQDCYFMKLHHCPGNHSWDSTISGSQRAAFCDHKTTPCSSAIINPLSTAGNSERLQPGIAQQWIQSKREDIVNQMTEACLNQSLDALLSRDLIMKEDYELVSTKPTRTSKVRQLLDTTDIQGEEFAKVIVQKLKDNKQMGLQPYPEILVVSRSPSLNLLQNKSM
# ABHD5-PLIN5 conf: ABHD5-PLIN5 interaction inhibitors, confirmation, biochemical, luminescence | shares compounds with ABHD5 PLIN5 PPI | inhibition, % at 4 µM | hit rate 67% among 2,200 | AID 651612, 2012; in the data active = inhibition above about 23%
# HNF4 split-luc: HNF4 dimerization inhibitors, counter-screen for ABHD5-PLIN5 interaction inhibitor project, biochemical, split-luciferase complementation, luminescence; shares compounds with ABHD5 PLIN5 PPI; inhibition, % at 4 µM; hit rate 77% among 2,200; AID 651674, 2012;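 active = mean inhibition across replicate wells exceeding the computed hit threshold, cut at about 13% in these data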;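 note: light from luciferase halves that rejoin when HNF4 fusion proteins dimerize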
# A number is an active result; . = inactive; / = no result given. An excerpt weighted towards active compounds, which were near 3.3% of everything screened.
SMILES,rCAG binder,TLR9-MyD88 block,ABHD5 PLIN5 PPI,PRMT1 inh,TLR4-MyD88 BLA,NOD2-RIPK2 inh,ABHD5-PLIN5 conf,HNF4 split-luc
CCOc1ccc(-n2c(C)cc(/C=C3/C(=N)N4C(=NC3=O)SN=C4S(C)(=O)=O)c2C)cc1,.,.,.,.,.,.,/,/
CC(=O)NC(CSC(CC(=O)c1ccco1)c1ccc(C)cc1)C(=O)O (configuration not stated),.,.,49.9,.,.,.,39.8,39.8
Cc1ccc(/C=C/C(=O)c2nc3ccccc3[nH]2)cc1,.,.,69,.,.,.,90,85
Cn1c(=O)c2cc(NC(=O)NCc3ccc(Cl)cc3Cl)ccc2n1Cc1ccccc1,.,/,.,.,/,.,/,/
Cc1ccc(NC(=O)C(=O)NCCOc2ccc(Cl)cc2)c(C)c1,.,.,.,.,.,.,/,/
O=C(Nc1cccc(S(=O)(=O)NC2=NCCCCC2)c1)c1ccc(Cl)cc1,.,.,.,.,/,.,/,/
Cc1ccc(-c2csc3ncn(-n4c(C)ccc4C)c(=O)c23)o1,.,.,27,24,.,.,.,33
Cc1ccc(/C=N/N2CCN(C3c4ccccc4-c4ccccc43)CC2)o1,.,.,25.6,.,/,.,.,13.2
CN1C(=O)C[C@@](C#N)(C(=O)NCCc2ccccc2)[C@H]1c1ccccc1,.,/,/,.,/,/,/,/
CC(=O)Oc1ccc(C23c4ccccc4C2(OC(C)=O)c2cc(OC(C)=O)ccc23)cc1 (configuration not stated),.,.,99,.,/,.,102,53
CC(Oc1ccccc1F)C(=O)NNC(=O)c1ccc(F)c(S(=O)(=O)N2CCOCC2)c1 (configuration not stated),.,.,63,.,/,.,.,.
O=C(C=Cc1cccnc1)c1ccccc1,.,.,74,.,/,.,84,81
C=C1C(=O)C2=CC1CCC(=O)C1(C)CCC(OC(C)=O)C(C)(C)C1CC2O (configuration not stated),.,.,44,.,/,.,58,92
CCc1ccccc1NC(=O)CN(C)Cc1c(O)ccc2ccccc12,.,.,24,23,/,.,46,88
COc1ccc(-n2c(SCC(=O)Nc3ccc4cn[nH]c4c3)nnc2-c2ccccc2)cc1,.,/,/,.,/,/,/,/
Nc1ccc(C(=O)Nc2ccccc2C(=O)O)cc1,.,.,.,.,.,.,/,/
CC1C(=O)NN=C1C(=O)N/N=C\C(Br)=C\c1ccccc1 (configuration not stated),.,.,34,.,.,.,.,22
COc1cc(NC(=O)[C@@H](NC(=O)N2CCn3c2nc2ccccc23)C(C)C)cc(OC)c1,.,.,.,.,/,.,/,/
Cc1[nH]nc(-c2ccc(O)cc2O)c1Oc1ccccc1,.,.,24,.,.,.,.,36
CN(C)Cc1c(O)ccc2c1O/C(=C\C=C\c1ccccc1)C2=O,.,.,29,.,/,.,.,24
CCS(=O)(=O)Nc1ccc(C(=O)OC)cc1,.,.,.,.,.,.,/,/
C/C(=N\Nc1ccc([N+](=O)[O-])cc1)c1ccc(N)cc1,.,.,.,.,.,.,/,/
COc1ccccc1N1C(=O)CC(N(O)c2ccccc2)C1=O (configuration not stated),.,.,.,.,/,.,/,/
OCc1ccc2c(c1)c(-c1ccc3c(c1)OCCO3)c(-c1ccccc1)n2-c1ccccc1,.,.,.,.,/,.,/,/
COc1ccc(OC(=O)N2C/C(=C/c3ccccc3)C(=O)/C(=C\c3ccccc3)C2)cc1,.,.,75,.,/,.,104,107
SMILES,rCAG binder,TLR9-MyD88 block,ABHD5 PLIN5 PPI,PRMT1 inh,TLR4-MyD88 BLA,NOD2-RIPK2 inh,ABHD5-PLIN5 conf,HNF4 split-luc
Nc1nc2c(Br)ccc(Br)c2cc1C(=O)NCc1cccc2ccccc12,.,/,.,.,/,.,/,/
COc1cccc(C2=NC(C)(C)NC(c3ccccc3O)C2)c1 (configuration not stated),.,.,57,.,.,.,73,72
COc1cccc2[nH]c3ccccc3c(=O)c12,/,.,.,/,/,.,/,/
COc1ccc(N2CCN(S(=O)(=O)CCNC(=O)Cc3ccc([N+](=O)[O-])cc3)CC2)cc1,.,.,67.7,.,/,.,.,.
O=C1/C(=C/c2cccc([N+](=O)[O-])c2)CCc2ccccc21,.,.,37,.,.,.,56,46
CN1CCCC1CCOC(C)(c1ccccc1)c1ccc(Cl)cc1 (configuration not stated),.,.,25,.,/,.,33,17
Cc1cccnc1NC(=O)CCc1nnc2ccc(NCc3ccco3)nn12,.,.,32,.,/,.,.,.
COC(=O)[C@H](Cc1ccccc1)N1CC=CS1(=O)=O,.,/,/,.,/,/,/,/
COc1ccc(S(=O)(=O)n2cccc2)cc1,.,/,.,.,/,.,/,/
Cn1cnc([N+](=O)[O-])c1S(=O)(=O)c1cccc(Cl)c1,.,.,61,.,.,.,64,94
CC1CC(C)CN(C(=O)c2ccncc2)C1 (configuration not stated),.,.,.,.,.,.,/,/
COC(=O)C1=CN(c2ccc(N3CCOCC3)cc2)C(N)=C(C#N)C1c1cccc(F)c1 (configuration not stated),.,/,.,.,/,.,/,/
COc1ccc(-n2c(=O)cc(N3CC(C)OC(C)C3)[nH]c2=O)cc1 (configuration not stated),.,.,37,.,.,.,.,.
C[C@]12c3[nH]c4cc(-c5ccco5)ccc4c3CCN1C(=O)[C@@H](CC(=O)NCCc1ccccn1)C[C@@H]2C(=O)N1CCCCC1,.,.,42,.,/,.,.,24
Oc1ccc(Br)cc1C=Nc1ccc(Cl)cc1,.,.,.,.,.,.,/,/
